Screens deposited in PubChem BioAssay by National Center for Advancing Translational Sciences (NCATS).
In the library only some 4.4% were active in any assay of this set; here they are far more common.
D1 PAM = Potentiators of Human D1 Dopamine Receptor: qHTS | 360,000 tested, 0.036% active | HEK293 TREx D1 cells, calcium flux, dopamine EC20 potentiation | AID 504651, 2011 | D(1A) dopamine receptor (Homo sapiens), P21728 | potentiation, % at 10 µM; in the data active means potentiation above about 30%; further: 0% is about no effect
D1 agonist = Allosteric Agonists of the Human D1 Dopamine Receptor: qHTS. D(1A) dopamine receptor (Homo sapiens), P21728. HEK293 T-REx D1 cells, calcium flux, agonist mode. activation, % at 2 µM. 360,000 tested, 1% active; further: 0% is about no effect
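Inducible HEK293 T-REx D1 cells, force-coupled to calcium signalling, were plated at 4000 cells/well with tetracycline and held overnight at 30 C. After no-wash calcium dye loading, compound-evoked calcium rise over 180 s flagged agonists.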
TRHR PAM = qHTS for Small Molecule Agonists and Allosteric Enhancers of Human TRH Receptor: Primary Screen for Enhancers. Thyrotropin-releasing hormone receptor (Homo sapiens), P34981. AID 493056, 2011. TRHR cells, fluo-8 calcium fluorescence, EC20 TRH enhancement. 360,000 tested, 0.66% active. enhancement, % at 2 µM; in the data active means enhancement above about 30%; further: 0% is about no effect
Target sequence (P34981 whole entry, looked up): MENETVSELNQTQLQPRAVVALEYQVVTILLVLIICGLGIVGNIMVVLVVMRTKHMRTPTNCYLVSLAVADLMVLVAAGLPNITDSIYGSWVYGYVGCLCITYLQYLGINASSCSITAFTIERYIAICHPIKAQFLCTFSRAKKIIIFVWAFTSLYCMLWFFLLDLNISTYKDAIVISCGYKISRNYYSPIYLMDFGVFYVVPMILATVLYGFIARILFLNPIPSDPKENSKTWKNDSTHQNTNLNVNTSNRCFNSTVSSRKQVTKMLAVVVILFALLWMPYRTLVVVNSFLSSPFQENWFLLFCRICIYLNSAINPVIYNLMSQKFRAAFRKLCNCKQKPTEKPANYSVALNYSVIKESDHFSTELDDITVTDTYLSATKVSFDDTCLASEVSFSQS
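Enhancer read-out: after compound pinning and an initial kinetic agonist-mode read, an EC20 of TRH (10 nM final) was injected and fluo-8 calcium signal (Ex 480/Em 530) followed at 1 s/cycle for 100 cycles in TRHR-expressing cells.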
TRHR ag = qHTS for Small Molecule Agonists and Allosteric Enhancers of Human TRH Receptor: Primary Screen for Agonists; 360,000 tested, 0.18% active; TRHR cells, calcium flux fluo-8, FDSS agonist mode; Thyrotropin-releasing hormone receptor (Homo sapiens), P34981; activation, % at 2 µM; AID 493084, 2011; further: 0% is about no effect
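Read-out: compound-evoked intracellular calcium rise in TRHR cells, fluo-8 dye, kinetic FDSS fluorescence at 1 s/cycle following a 10-cycle baseline. Cells cultured overnight before dye loading (30 min–1.5 h, RT).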
D1 antagonist = Antagonist of Human D 1 Dopamine Receptor: qHTS; D(1A) dopamine receptor (Homo sapiens), P21728; HEK293 TREx D1 cells, calcium flux, dopamine EC80; stronger effect = lower value; activity change, negative = inhibition, % at 10 µM; 360,000 tested, 3.2% active; in the data active means activity change below about -30%; further: on the % scale 0 is the no-effect control and ±100 the full control effect
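Antagonism measured as reduced calcium response to an EC80 dopamine addition following 180 s compound pre-read; cells were inducible HEK293 Trex D1 plated overnight at 30 C, read kinetically at 1 cycle/sec.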
USP1-UAF1 inh = Inhibitors of USP1/UAF1: Primary Screen. 390,000 tested, 0.23% active. recombinant USP1/UAF1, Ub-Rhodamine cleavage fluorescence. Ubiquitin carboxyl-terminal hydrolase 1 (Homo sapiens), O94782. AID 743255, 2014. Potency, µM (titrated, usually from 57.1 µM), inactives show at the highest dose activity change, negative = inhibition, actives largely listed as inhibitors; active means well fitted inhibition curve with a large enough effect; inconclusive means small, poorly fitted or top-dose-only effect; inactive means no such curve, though single readings can be large or run the other way; further: potency means the concentration at half of the fitted maximal effect; on the % scale 0 is the no-effect control and ±100 the full control effect; nearly all actives have a fitted effect of over 60% in size
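Step one: compound is pinned into 1nM USP1/UAF1 in HEPES pH 7.8 buffer with TCEP. Step two: 15 min room-temperature incubation. Step three: Ub-Rho (150nM final) starts cleavage, tracked by fluorescence over six one-minute reads.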
An asterisk follows results filed as active; ? = inconclusive; . = no result shown; ! = not active in a repeat. Unless noted, no stated cut-off is given here; in the data, active means activation above about 30%; inactive means the rest.

SMILES	D1 PAM	D1 agonist	TRHR PAM	TRHR ag	D1 antagonist	USP1-UAF1 inh
O=C(Cc1cccs1)N1CCN(S(=O)(=O)c2ccccc2)CC1	-3	2	2	0	0	-9%
Cc1cccc(N2CCN(C(=O)Cn3c(-c4cccs4)cc4ccccc43)CC2)c1C	2	1	-9	0	3	-26%
CCCc1c(C(=O)N/N=C/c2cccs2)nnn1-c1nonc1N	5	31*	9	1	10	-13%
Cc1ccc(Cn2c(CN3CCC(C(=O)NCCc4ccccc4)CC3)cc3ccccc32)cc1	-3	43*	14	1	9	-12%
O=C(CSc1nnc(CNC(=O)c2ccccc2F)n1-c1ccccc1)Nc1ccccc1F	-2	0	20	0	-16	2%
COc1ccc(CN2CCN(c3cc(C)nc4c5c(C)cc(C)nc5nn34)CC2)cc1F	-3	1	-1	-1	-38*	-13%
COc1ccccc1CNC(=O)CN(C)S(=O)(=O)c1ccc2c(c1)c(=O)n(C)c(=O)n2C	-1	0	2	0	-37*	-4%
CCOc1ccc(-n2c(C)nc3cc(C(=O)NCCCN4CCOCC4)ccc32)cc1	-3	1	3	1	-52*	-11%
Oc1cc2c(cc1O)C(c1ccccc1)CNCC2 (configuration not stated)	.	.	.	.	.	-24%
COc1ccc(NS(=O)(=O)c2cccc(-c3nnc(-c4ccccc4)o3)c2)cc1	-3	0	3	0	-32*	-6%
COc1ccc(NC(=O)CSC2=Nc3ccccc3C3=NC(CCC(=O)NCc4ccco4)C(=O)N23)cc1 (configuration not stated)	8	3	3	0	45	-15%
Cc1ccc(NC(=O)C(Cc2c[nH]c3ccccc23)NC(=O)OCC(C)C)cc1 (configuration not stated)	-3	0	-3	-1	5	-20%
CCOC(=O)Cc1csc(NC(=O)c2ccc(NC(C)=O)cc2)n1	2	2	-4	1	-2	-12%
CCSc1cc(N2CCCC2)nc(-c2ccc(C)cc2)n1	-1	5	3	-1	9	-2%
CCOC(=O)C1=C(CNCCOc2ccc(OC)cc2)NC(=O)NC1c1ccc2c(c1)OCO2 (configuration not stated)	-3	9	7	0	-33*	-10%
CN(C)S(=O)(=O)c1ccc(Cl)c(NC(=O)CN2CCN(Cc3ccc4c(c3)OCO4)CC2)c1	0	10	-3	-2	-58*	-21%
CCOc1cc(C(=O)NCCC(=O)N2CCC3(CC2)NCCc2[nH]cnc23)cc(OCC)c1OCC	-6	2	-7	1	-10	-14%
O=C(O)CCc1ccc(-c2cccs2)n1CC(=O)Nc1ccccc1C(F)(F)F	-3	2	3	0	-39*!	-1%
COC(=O)c1cn(C(=O)c2ccc(OC)c(OC)c2)c2ccccc12	0	3	2	0	-47*	-10%
CCN(Cc1ccc(OC)cc1)c1ccc(-c2nc(-c3ccncc3)no2)cc1[N+](=O)[O-]	5	27	1	0	4	-15%
COc1ccc(-c2cc(C(F)(F)F)c(C#N)c(SCC(=O)Nc3ccccc3F)n2)cc1	-3	21	6	8	-18	-14%
CC1CN(S(=O)(=O)c2ccc(C(=O)OCc3ccc(C#N)cc3)cc2)CC(C)O1 (configuration not stated)	.	34*	-3	0	0	-19%
